Results reported in PubChem BioAssay (NCATS).
Results filed as inconclusive are left out. Where a call stands in place of a potency, no number is given. Unmarked numbers belong to inactive results. Calls of active or inactive are those of the source. Unless noted, the call rests on the fitted dose curve; in most records, active means well fitted curve in the direction sought with a large enough effect; inconclusive means small, poorly fitted or top-dose-only effect, or another doubt; inactive means no such curve, though single readings can be large; an effect the other way counts as inactive or inconclusive.

Experiments:
[1] = qHTS for Inhibitors of Plasmodium falciparum (DD2) proliferation (AID 504314);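 further: parasite DNA measured by SYBR Green fluorescence after red cell lysis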
In short: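 Infected RBCs, 0.3% parasitemia, 2.5% Hct; compound 72 h, 37C/5% CO2; lyse + SYBR Green I, RT overnight, dark; read ex485/em535; normalize to DMSO and artemisinin 0.29 uM.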

[2] = qHTS for Inhibitors of Plasmodium falciparum (GB4) proliferation (AID 504315); further: nearly all actives have a fitted effect of over 50% in size
In short: (§1)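 Erythrocytes infected with P. falciparum line (0.3% parasitemia, 2.5% hematocrit final) incubated with compounds 72 h at 37 °C, 5% CO2; SYBR Green lysis buffer added, fluorescence read next day. Normalized to 0.29 uM artemisinin and DMSO.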

[3] = qHTS for Inhibitors of Plasmodium falciparum (7G8) proliferation (AID 504316); further: nearly all actives have a fitted effect of over 65% in size; further: potency means the concentration at half of the fitted maximal effect; on activity change, negative = inhibition: series mostly up to about 6.7 µM
In short: as §1

[4] = qHTS for Inhibitors of Plasmodium falciparum (CP250) proliferation (AID 504320)
In short: as §1

[5] = target: Atrial natriuretic peptide receptor 1 (Homo sapiens) (UniProt P16066); experiment: Natriuretic polypeptide receptor (hNpr1) antagonism - Pilot CMLD screen (AID 1347052; calls by dose curve;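 further: HEK293 cells with hNpr1 stimulated by hNppA peptide at 0.1 nM; cGMP level read as GloSensor luciferase luminescence after agonist stimulation; series mostly up to about 9.2 µM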)
[6] = target: Cytochrome P450 2C9 (Homo sapiens) (UniProt P11712); experiment: qHTS Assay for Inhibitors and Substrates of Cytochrome P450 2C9 (AID 883); further: nearly all actives have a fitted effect of over 60% in size
In short: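 A luminogenic readout tracked human CYP2C9 (10nM) converting deoxyluciferin (100uM, at KM) in 25mM KPO4 during 60 min at 37C with regenerated NADPH. Values normalized to 57uM sulphaphenazole as complete inhibition.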

[7] = target: Cytochrome P450 3A4 (Homo sapiens) (UniProt P08684); experiment: qHTS Assay for Inhibitors and Substrates of Cytochrome P450 3A4 (AID 884); further: series mostly up to about 57 µM; nearly all actives have a fitted effect of over 50% in size
In short: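 20 nM human CYP3A4 with 25 uM Luciferin-PPXE (at KM) in 200 mM KPO4, preincubated 10 min with compound; NADPH regeneration started a 60 min RT reaction. Luciferin detected by luminescence, normalized to 57 uM ketoconazole as full inhibition.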

[8] = target: Cytochrome P450 2C19 (Homo sapiens) (UniProt P33261); experiment: qHTS Assay for Inhibitors and Substrates of Cytochrome P450 2C19 (AID 899); further: nearly all actives have a fitted effect of over 60% in size
In short: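 NADPH-dependent conversion of Luciferin-H EGE (10uM, at KM) by 5nM enzyme in 50mM KPO4, 60 min at 37C following 10 min compound preincubation. Stopped with luciferin detection buffer; luminescence read after 20 min.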

[9] = qHTS for Inhibitors of Plasmodium falciparum (HB3) proliferation (AID 504318); further: nearly all actives have a fitted effect of over 60% in size
In short: as §1

Chain of Atrial natriuretic peptide receptor 1 (Homo sapiens) (P16066 whole entry, looked up): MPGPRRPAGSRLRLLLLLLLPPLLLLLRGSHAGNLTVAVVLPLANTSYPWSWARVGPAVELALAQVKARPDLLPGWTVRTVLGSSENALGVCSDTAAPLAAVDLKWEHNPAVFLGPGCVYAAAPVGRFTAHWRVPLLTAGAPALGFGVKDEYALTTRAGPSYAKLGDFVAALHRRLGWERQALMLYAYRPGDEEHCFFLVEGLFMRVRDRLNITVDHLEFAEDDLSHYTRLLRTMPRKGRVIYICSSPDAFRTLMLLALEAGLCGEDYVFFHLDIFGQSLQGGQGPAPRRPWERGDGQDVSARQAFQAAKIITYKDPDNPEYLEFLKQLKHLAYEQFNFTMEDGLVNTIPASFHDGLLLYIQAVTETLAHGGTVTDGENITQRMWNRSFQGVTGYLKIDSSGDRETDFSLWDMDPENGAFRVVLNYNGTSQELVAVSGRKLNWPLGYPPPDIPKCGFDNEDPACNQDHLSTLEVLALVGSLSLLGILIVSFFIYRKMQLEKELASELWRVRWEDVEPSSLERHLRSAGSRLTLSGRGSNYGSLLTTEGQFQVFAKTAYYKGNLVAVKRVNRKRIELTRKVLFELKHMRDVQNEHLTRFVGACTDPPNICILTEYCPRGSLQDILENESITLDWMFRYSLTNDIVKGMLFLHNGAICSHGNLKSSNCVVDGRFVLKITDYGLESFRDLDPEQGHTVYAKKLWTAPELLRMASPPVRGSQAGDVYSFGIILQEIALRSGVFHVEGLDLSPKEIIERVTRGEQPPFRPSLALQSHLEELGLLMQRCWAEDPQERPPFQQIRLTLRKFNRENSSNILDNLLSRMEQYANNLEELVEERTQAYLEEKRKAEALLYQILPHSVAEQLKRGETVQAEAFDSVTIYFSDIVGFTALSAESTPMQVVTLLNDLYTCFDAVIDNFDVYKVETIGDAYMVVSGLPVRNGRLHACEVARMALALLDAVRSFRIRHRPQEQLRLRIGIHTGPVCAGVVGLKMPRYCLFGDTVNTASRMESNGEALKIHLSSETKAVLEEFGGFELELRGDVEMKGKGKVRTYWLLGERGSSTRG
Chain of Cytochrome P450 3A4 (Homo sapiens) (P08684 whole entry, looked up): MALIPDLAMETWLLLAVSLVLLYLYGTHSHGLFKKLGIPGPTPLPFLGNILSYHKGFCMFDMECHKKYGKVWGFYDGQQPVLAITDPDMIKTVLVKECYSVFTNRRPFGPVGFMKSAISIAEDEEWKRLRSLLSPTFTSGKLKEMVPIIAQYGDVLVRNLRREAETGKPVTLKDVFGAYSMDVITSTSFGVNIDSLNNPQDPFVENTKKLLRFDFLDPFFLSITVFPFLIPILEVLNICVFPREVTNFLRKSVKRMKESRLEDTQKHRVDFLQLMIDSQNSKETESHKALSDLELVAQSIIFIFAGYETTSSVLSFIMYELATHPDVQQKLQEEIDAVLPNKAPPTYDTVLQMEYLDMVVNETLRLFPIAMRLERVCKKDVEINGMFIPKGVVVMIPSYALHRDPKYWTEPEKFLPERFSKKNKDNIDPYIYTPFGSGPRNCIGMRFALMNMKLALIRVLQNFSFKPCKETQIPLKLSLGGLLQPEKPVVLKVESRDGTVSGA
Chain of Cytochrome P450 2C19 (Homo sapiens) (P33261 whole entry, looked up): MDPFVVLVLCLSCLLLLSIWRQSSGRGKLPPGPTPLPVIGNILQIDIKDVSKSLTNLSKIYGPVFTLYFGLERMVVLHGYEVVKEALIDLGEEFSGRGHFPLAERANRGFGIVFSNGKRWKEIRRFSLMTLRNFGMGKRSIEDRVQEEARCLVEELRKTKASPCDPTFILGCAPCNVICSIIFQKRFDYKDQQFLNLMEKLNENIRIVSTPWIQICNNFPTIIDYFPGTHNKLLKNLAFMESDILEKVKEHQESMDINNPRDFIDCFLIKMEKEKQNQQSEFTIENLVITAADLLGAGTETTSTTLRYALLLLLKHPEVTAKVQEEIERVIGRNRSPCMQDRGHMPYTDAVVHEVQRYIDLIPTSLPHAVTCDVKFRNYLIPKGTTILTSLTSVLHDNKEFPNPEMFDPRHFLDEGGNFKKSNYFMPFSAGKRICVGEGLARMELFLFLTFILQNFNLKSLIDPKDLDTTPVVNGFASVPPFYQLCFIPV
Chain of Cytochrome P450 2C9 (Homo sapiens) (P11712 whole entry, looked up): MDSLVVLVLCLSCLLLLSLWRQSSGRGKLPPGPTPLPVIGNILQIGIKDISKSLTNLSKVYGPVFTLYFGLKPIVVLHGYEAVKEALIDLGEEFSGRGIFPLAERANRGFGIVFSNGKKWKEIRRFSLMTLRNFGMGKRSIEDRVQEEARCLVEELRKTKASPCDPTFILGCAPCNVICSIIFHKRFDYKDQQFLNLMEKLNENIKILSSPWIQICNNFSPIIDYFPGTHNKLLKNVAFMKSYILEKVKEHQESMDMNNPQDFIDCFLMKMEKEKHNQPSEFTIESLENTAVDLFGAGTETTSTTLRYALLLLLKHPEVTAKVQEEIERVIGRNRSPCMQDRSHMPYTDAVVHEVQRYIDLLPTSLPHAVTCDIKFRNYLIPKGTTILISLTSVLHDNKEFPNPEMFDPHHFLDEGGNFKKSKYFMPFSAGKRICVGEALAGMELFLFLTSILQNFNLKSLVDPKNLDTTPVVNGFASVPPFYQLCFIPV

SMILES	Potency [1]	Potency [2]	Potency [3]	Potency [4]	Potency [5]	activity change, negative = inhibition [6]	activity change, negative = inhibition [7]	activity, negative = inhibition [8]	Potency [9]	activity, negative = inhibition [1]
COC(=O)CC=C1c2ccc3c(c2[C@@H](OC)[C@@H]1C)OCO3	inactive	inactive	inactive	inactive	inactive					
CC(C)C(=O)NC(=O)[C@@H]1CCCN1C(=O)C=Cc1ccccc1	inactive	inactive	inactive	inactive	inactive					
CCCCCCCC1=CC2=CC(=O)C(C)(O)C(=O)C2=CN1CCCC (stereo not drawn)	inactive	inactive	inactive	inactive	inactive	13.4% [at 11.4 µM]	-26.9% [at 11.4 µM]	80.9% [at 11.4 µM]	inactive	
CC(=O)OC[C@H]1O[C@@H](ON=C(C)CCN2CCCCc3nc(C)c(C)cc32)[C@H](OC(C)=O)[C@@H](OC(C)=O)[C@H]1OC(C)=O	inactive	inactive	inactive	inactive	inactive					
COC(=O)NCC=Cc1nc(CCCO)co1	inactive	inactive	inactive	inactive	inactive					
C[C@H]1Cc2c(COc3ccccc3)nc3c(c2CO1)CN(C(=O)C1CC1)CC3	inactive	inactive	inactive	inactive	inactive					
COC(=O)c1ccc(CN2C(=O)[C@]3(O[C@H](C)CC4=CCCC43)c3c(Br)cccc32)cc1 (stereo partly drawn)	inactive	inactive	inactive	inactive	inactive					
Cc1c(O)c(=O)c2ccccc2n1C	inactive	inactive	inactive	inactive	inactive	25.8% [at 11.4 µM]	0.317% [at 11.4 µM]	73.4% [at 11.4 µM]	inactive	
C=CCNC(=O)[C@H]1C=C(OC)C(=O)C[C@H]2c3ccccc3C[C@]12C	inactive	inactive	inactive	inactive	inactive					
COc1cc2c(cc1OC)C1OC(c3ccsc3)(C2)Oc2cc(C)oc(=O)c21 (stereo not drawn)	inactive	inactive	inactive	inactive	inactive					
C=CC[C@@](C(C)=O)(C(=O)OC)[C@@H](NC(=O)OC)c1ccccc1	inactive	inactive	inactive	inactive	inactive					
CC(=O)OC[C@H]1O[C@@H](ON=C2C[C@@H](O)[C@@H](O)[C@@H]3[C@H]4C(=O)N(C5CCCCC5)C(=O)[C@@H]4CC[C@@H]23)[C@H](OC(C)=O)[C@@H](OC(C)=O)[C@H]1OC(C)=O	inactive	inactive	inactive	inactive	inactive					
CCCNC(=O)OC[C@H]1O[C@H](CCON=C2C[C@@H](O)[C@@H](O)[C@@H]3[C@H]4C(=O)N(CC)C(=O)[C@@H]4CC[C@H]23)C=C[C@H]1Oc1ccc(OC)cc1	inactive	inactive	inactive	inactive	inactive					
C=C(C)CCN1C(=O)NC(c2ccccc2)C(C(C)=O)=C1C (stereo not drawn)	inactive	inactive	inactive	inactive	inactive					
CCCNC(=O)OC[C@H]1O[C@H](CCON=C2c3cc(OC)ccc3O[C@H](c3cccc(OC)c3)[C@H]2O)C=C[C@H]1Oc1ccc(OC)cc1	inactive	inactive	1.69 µM (active)	inactive	inactive					
COC(=O)CCCC1=CC2=CC(=O)C(C)(OC(=O)c3cccs3)C(=O)C2=CN1C1CCCCC1 (stereo not drawn)	inactive	inactive	inactive	inactive	inactive					
COC(=O)C1=C(C(=O)OC)[C@@H]2N(Cc3ccccc3)c3ccccc3[C@@]23C[C@@H](C(=O)OC)N(C(=O)Nc2ccc(C(F)(F)F)cc2)C3=N1	inactive	inactive	inactive	inactive	inactive					
COc1ccc(C2=CC3=C(Br)C(=O)C(C)(OC(=O)c4ccc(Cl)nc4)C(=O)C3=CO2)cc1 (stereo not drawn)	inactive	inactive	inactive	inactive	inactive					
COc1cc2c(cc1OC)[C@@H]1O[C@](c3ccsc3)(C2)OC2=C1C(=O)OC1(CCCCC1)C2	inactive	inactive	inactive	inactive	inactive					
CCN1C(=NCc2ccc(OC)cc2)N[C@@H](CCc2ccccc2)[C@H](C(=O)NCc2ccc(OC)cc2)[C@H]1C	inactive	inactive	inactive	inactive	inactive					
C=CCCC1(CCC)C(=O)C(=C(O)c2ccccc2)C(=O)C(CCC)=C1OC (stereo not drawn)	inactive	inactive	inactive	inactive	inactive					
COc1cccc([C@@H]2Oc3ccc(Br)cc3C(=O)[C@@H]2OC(=O)N[C@H]2CCCc3ccccc32)c1	inactive	inactive	inactive	inactive	inactive					
COC(=O)c1c(C(=O)OC)c2c3ccccc3cc(C3CC3)n2c1C(=O)OC	inactive	inactive	inactive	inactive	inactive					
COc1ccc2c(c1)c(CC(=O)NCc1ccc3c(c1)OCO3)c(C)n2C(=O)c1ccc(Cl)cc1	inactive	inactive	inactive	inactive	inactive					
COC(=O)C1=C[C@@]2(c3ccc(F)cc3[C@@H](OC)[C@@H]2C)[C@@H]2C=C[C@H]1C2	inactive	inactive	inactive	inactive	inactive					
COc1cccc(CO[C@H]2C=C[C@@H](c3ccccc3)O[C@H]2COC(C)=O)c1	inactive	inactive	inactive	inactive	inactive					
CCCCC1=CC2=C(c3ccco3)C(=O)C(C)(OC(=O)c3ccc(OC)cc3)C(=O)C2=CN1C1CCCCC1 (stereo not drawn)	inactive	inactive	inactive	inactive	inactive					

SMILES	Potency [1]	Potency [2]	Potency [3]	Potency [4]	Potency [5]	activity change, negative = inhibition [6]	activity change, negative = inhibition [7]	activity, negative = inhibition [8]	Potency [9]	activity, negative = inhibition [1]
COC(=O)CCC(=O)OC1(C)C(=O)C=C2C=C(C3CC3)N(CCc3c[nH]c4ccccc34)C=C2C1=O (stereo not drawn)	inactive	inactive	inactive	inactive	inactive					
COC(=O)c1cc(C(=O)OC)n2c(C)cc3ccccc3c12	inactive	inactive	inactive	inactive	inactive					
C=C[C@@]1(C)CCC=C2C(=O)CCC[C@H]21	inactive	inactive	inactive	inactive	inactive					
COc1ccc(CN2C=C3C(=O)C(C)(OC(=O)C4CCCC4)C(=O)C=C3C=C2c2ccsc2)cc1 (stereo not drawn)		inactive	inactive	inactive	inactive					-5.43% [at 1.12 µM]
C[C@H]1CC[C@H]2C(=O)NC[C@H](O)CN2[C@H]1c1ccc(Br)cc1	inactive	inactive	inactive	inactive	inactive					
C=C(CO[C@@H]1C=C[C@@H](c2ccccc2)O[C@@H]1CO)c1ccccc1	inactive	inactive	inactive	inactive	inactive					
COC[C@H]1O[C@H](c2ccccc2)C=C[C@H]1OCc1cccc(Br)c1	inactive	inactive	inactive	inactive	inactive					
C#CCCCON=C1C[C@@H](O)[C@H](O)[C@H]2[C@@H]3C(=O)N(C4CCCCC4)C(=O)[C@@H]3CC[C@H]12	inactive	inactive	inactive	inactive	inactive					
COc1cc2c(c(OC)c1OC)C1(c3ccccc3)CCCCCC1[C@@H]2NC(=O)C(F)(F)F (stereo partly drawn)	inactive	inactive	inactive	inactive	inactive					
COC(=O)CCCC1=CC2=C(c3ccccc3)C(=O)C(C)(OC(=O)C3CCCC3)C(=O)C2=CN1Cc1ccc(OC)cc1 (stereo not drawn)		inactive	inactive	inactive	inactive					1.81% [at 1.12 µM]
Cc1cc(O)cc(O)c1C(=O)OC1(C)C(=O)C=C2C=C(C=CCO)OC=C2C1=O (stereo not drawn)	inactive	inactive	inactive	inactive	inactive					
COC(=O)NC(c1ccccc1)c1c[nH]c2ccccc12 (stereo not drawn)	inactive	inactive	inactive	inactive	inactive					
CCCNC(=O)CC1OC(C2CCCCC2)Cc2ccccc21 (stereo not drawn)	inactive	inactive	inactive	inactive	inactive					
COc1ccc(COC(=O)NN=C2C[C@@H](O)[C@@H](O)[C@@H]3[C@H]4C(=O)N(C[C@@H]5CCCO5)C(=O)[C@@H]4CC[C@H]23)cc1	inactive	inactive	inactive	inactive	inactive					
CC1=C[C@@H](C)OC2(C1)C(=O)N(Cc1ccc(Br)cc1)c1cccc(Br)c12 (stereo partly drawn)	inactive	inactive	inactive	inactive	inactive					
COC(=O)c1nnc(SC)nc1C(=O)OC	inactive	inactive	inactive	inactive	inactive					
C=CC[C@@H]1C=C[C@H](ON=C[C@@H](N[S+](=O)([O-])c2ccc(C)cc2)[C@H](C)C=CCC(=O)OC)[C@H](CO)O1	inactive	inactive	inactive	inactive	inactive					
CCN1C(=NCCc2cccnc2)NC(c2ccccc2)C(C(=O)OC)=C1C (stereo not drawn)	inactive	inactive	inactive	inactive	inactive					
CCN1C(=O)N[C@@H](CCc2ccccc2)[C@@H](C(=O)OC)[C@H]1C		inactive	inactive	inactive	inactive					2.52% [at 1.12 µM]
C#CCN1C(=O)C2(CC(C)=C[C@@H](C)O2)c2c(Br)cccc21 (stereo partly drawn)	inactive	inactive	inactive	inactive	inactive					
CCOC(=O)CN1C(=O)[C@]2(OCCC=C[C@@H]2C)c2cc(OC)ccc21	inactive	inactive	inactive	inactive	inactive					
CC(=O)OC[C@H]1O[C@H](c2cc(C)cc(C)c2)C=C[C@H]1OC(C)=O	inactive	inactive	inactive	inactive	inactive					
CCOC(=O)CN1C(=O)N[C@@H](c2cccc(C(F)(F)F)c2)[C@H](C(C)=O)[C@H]1C	inactive	inactive	inactive	inactive	inactive					
CC1(OC(=O)C2CCCC2)C(=O)C=C2C=C(c3ccsc3)N(C3CC3)C=C2C1=O (stereo not drawn)		inactive	inactive	inactive	inactive					-0.441% [at 1.12 µM]
C[C@H]1Cc2c(-c3ccccc3)nc3c(c2CO1)CN(C(=O)Cc1cccs1)CC3	inactive	inactive	inactive	inactive	inactive					
COC(=O)[C@H]1C[C@@]2(CC=C(C)C)C(=O)[C@@](CC=C(C)C)(C(=O)C(C(=O)c3ccccc3)=C2OC)C1(C)C	inactive	inactive	inactive	inactive	inactive					
